High-throughput results as filed in PubChem.
Pf growth 96h – P. falciparum growth inhibition at 96 hours | P. falciparum luciferase reporter growth, 96 h | Potency, µM (series often up to 28.7 µM), for inactives: at the highest dose activity change, negative = inhibition, usual class: inhibitors | 320,000 tested, 6.9% active; note: potency is the fitted concentration of half-maximal effect; % is set by controls: 0 for no effect and ±100 for the full control effect
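Cell-based qHTS: luciferase-tagged P. falciparum in erythrocytes (2% hematocrit, 0.05% parasitemia final) incubated with compounds for 96 hours, 37 C, 5% CO2; luciferase detection reagent then added and luminescence measured.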
HCV inhibitor – HCV inhibition; Huh7.5.1 HCVcc-Cre infection, luciferase reporter, 44 h; Potency, µM (highest dose often 41.8 µM), inactives show at the highest dose activity change, negative = inhibition, most hits filed as inhibitors; 340,000 tested, 3.4% active; AID 651820; note: potency is the fitted concentration of half-maximal effect; % is set by controls: 0 for no effect and ±100 for the full control effect
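Seed cells (1,000/well) for 4 h; treat with compound and infect with HCVcc-Cre, moi about 0.5. Incubate 44 h, then detect luciferase activity.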
AMA1-RON2 inh – inhibitors of Plasmodium falciparum AMA1-RON2 interaction. AlphaScreen AMA1-biotinylated RON2 peptide binding. Potency, µM (highest dose often 58.2 µM), for inactives: at the top dose activity change, negative = inhibition, usual class: inhibitors. 360,000 tested, 0.2% active;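 note: potency is the fitted concentration of half-maximal effect; 0% = vehicle wells and -100% = peptide control; nearly all actives have a fitted effect of over 45% in size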
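AMA1 (3D7) with his tag at 25 nM final met compounds first, then biotinylated RON2 peptide at 25 nM; detection used donor plus acceptor beads, 10 µg/mL apiece, read by AlphaScreen after 30 min at room temperature.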
Shiga toxin inh – inhibitors of Shiga toxin in Vero cells. Vero cells, Shiga toxin protein synthesis inhibition reporter. inhibition, % at 38.7 µM. 290,000 tested, 9.2% active. AID 2315; in the data active = inhibition mostly above about 28%, no sharp cut-off; inactive = mostly below about 43%; note: 0% is about no effect
Pf growth 48h – P. falciparum growth inhibition at 48 hours (one generation); 310,000 tested, 5.9% active; AID 504832; Potency, µM (highest dose often 28.7 µM), inactives show at the highest dose activity change, negative = inhibition, hits mostly inhibitors; P. falciparum luciferase growth in erythrocytes, 48 h; note: potency is the fitted concentration of half-maximal effect; % is set by controls: 0 for no effect and ±100 for the full control effect
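Read-out is firefly luciferase luminescence from an integrated reporter in P. falciparum, so falling signal marks reduced parasite growth. Infected erythrocytes were at 2% hematocrit and 0.1% parasitemia (final) in Albumax-supplemented RPMI 1640.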
CHX counter – affects cycloheximide protein synthesis inhibition readout, counter-screen | cell reporter, cycloheximide protein synthesis inhibition counterscreen | max response, % | 300,000 tested, 12% active | AID 2314; in the data active = max response mostly above about 13%, no sharp cut-off; inactive = mostly below about 14%; note: read at 38.3 µM for the half of the compounds with a filed dose; 0% is about no effect
The depositor's hits bear a star; ? = inconclusive; . = no result given; + = active, no number; [ ] = remark or other dose. Hits are enriched below; roughly 21% of the tested compounds scored in any of these assays. Unless noted, calls come from the whole dose curve; as a rule, active = well fitted curve in the direction sought with a large enough effect; inconclusive = small, poorly fitted or top-dose-only effect, or another doubt; inactive = no such curve, though single readings can be large; an effect the other way counts as inactive or inconclusive.

SMILES	Pf growth 96h	HCV inhibitor	AMA1-RON2 inh	Shiga toxin inh	Pf growth 48h	CHX counter
Cc1ccc(OCCC(=O)OCC(=O)Nc2c(C)nn(-c3ccccc3)c2C)cc1	32.2%	19.5%	16.0%	.	5.0%	.
Cc1nn(Cc2ccccc2Cl)c(Cl)c1C(=O)NCCc1ccccc1	126.4%	?	3.2%	99.9*	168.6%	47.5*
O=C(COc1cc2oc(=O)c3c(c2cc1Cl)CCC3)NCC(O)c1ccccc1 (centres undefined)	13.1µM*	?	-15.5%	-4.3	-0.3%	-4.2
Cc1ccccc1C(=O)Nc1ccc(Br)cn1	309.1%	?	-5.4%	90.5*	210.5%	49.1*
COc1ccc(C(=O)NNC(=O)c2ccc(C(C)(C)C)cc2)cc1	-11.5%	-1.3%	-3.7%	-3.2	-6.5%	-6.9
COc1ccc(C/C(N)=N/OC(=O)CCc2ccccc2)cc1	-12.6%	0.4%	16.5%	-9.1	-44.5%	1.6
COc1ccc(N(C(=O)c2snc(C(N)=O)c2N)C(C(=O)NC2CCCCC2)c2ccc(C)o2)cc1 (centres undefined)	-21.0%	?	3.2%	-12.3	8.28µM*	-9.3
O=C(NCc1ccco1)c1ccc(OCC2CCCO2)cc1 (centres undefined)	.	4.9%	1.2%	22.7	1.4%	20.2*
CCN(CC(=O)Nc1c(F)cccc1F)C(=O)C1CCN(C(=O)Nc2ccccc2)CC1	?	-0.6%	-5.3%[11.6 µM]	.	?	.
Cc1cc(C(=O)N/N=C/c2ccc([N+](=O)[O-])cc2)c2ccccc2n1	-16.2%	-3.1%	10.8%	15.0	8.5%	-1.2
COC(=O)c1ccccc1NC(=O)c1ccc(COc2cc(C)cc(C)c2)o1	4.15µM*	12.3%	-5.7%	-10.3	?	2.5
Cc1nn(Cc2ccccc2Cl)c(Cl)c1C(=O)OCC(=O)NCc1ccco1	.	?	33.7%	10.4	8.6%	10.9*
CN(C)C1=NP(N(C)C)(N(C)C)=NC(c2ccccc2)=N1	1.65µM*	7.5%	28.3%	-11.9	0.0%	-1.2
COc1cccc2oc(-c3ccccc3)cc(=O)c12	.	.	.	32.9*	.	29.2*
CCOc1ccc(C(C(=O)NCC2CCCO2)N(Cc2cccs2)C(=O)c2snc(C(N)=O)c2N)cc1 (centres undefined)	?	?	-1.8%	-9.4	13.1µM*	-2.1
CCc1nc(-c2ccc(-c3ccc(OC)cc3)nc2OC)no1	-1.5%[5.75 µM]	?	8.8%	+	76.2%	39.9*
O=C(/C=C/c1cccs1)N1CCCCC1	?	12.4%	-1.3%	61.0*	88.6%	39.3*
CCOc1ncccc1C(=O)OCC(=O)c1cccc(Br)c1	6.0%	-4.5%	-11.4%	-7.4	18.1%	1.4
CC1CC(C)CN(C(=O)/C=C/c2ccc([N+](=O)[O-])s2)C1 (centres undefined)	9.28µM*	?	-16.6%	50.0	-113.9%	5.4
O=C1NC[C@H](Cc2ccccc2)N(C[C@@H]2CCCN2C[C@H](Cc2ccccc2)N2C[C@H](Cc3ccccc3)N(CCc3ccccc3)C(=O)C2=O)C1=O	.	.	0.0%	.	.	.
COc1ccccc1CNC(=O)CNC(=O)N1CC(=O)Nc2ccccc21	?	5.4%	3.9%	-8.6	3.7%	-2.9
Nc1ccccc1C(=O)NNc1c2ccccc2nc2ccccc12	?	?	-20.3%	111.0*	?	18.6*
O=C(Cn1cnc2cc([N+](=O)[O-])ccc2c1=O)NCCc1ccc(F)cc1	-9.6%	0.8%	7.7%	-9.2	2.4%	5.5
Cc1ccc2nc(C(C)O)[nH]c2c1 (centres undefined)	-3.2%	28.2%	3.4%	-6.4	8.8%	2.2
Nc1nc(N)nc(COc2ccccc2)n1	5.7%	3.8%	9.4%	95.8*	210.2%	41.5*
SMILES	Pf growth 96h	HCV inhibitor	AMA1-RON2 inh	Shiga toxin inh	Pf growth 48h	CHX counter
c1ccc(-c2nnc(CN3CCN(C(c4ccccc4)c4ccccc4)CC3)o2)cc1	9.28µM*	-9.5%	61.6%	4.8	-40.9%	4.4
CS(=O)(=O)c1ccc(Cl)c(NC(=O)CCl)c1	?	?	-17.1%	3.1	9.28µM*	13.1
COCOCCn1cc(CN2CCS(=O)(=O)N(Cc3ccc(-c4ccc(F)nc4)cc3)C(CC(C)C)C2=O)nn1 (centres undefined)	.	.	-8.7%	.	.	.
CC1(C)CC(=O)C=C(NNC(=O)c2ccc(N)cc2)C1	29.2%	3.9%	43.5%	5.6	30.3%	5.8
Cc1cc(C(=O)NC2CCCc3c2cnn3-c2ccc(C)c(C)c2)n(C)n1 (centres undefined)	?	8.91µM*	-0.5%	-1.9	?	-1.1
CCOC(=O)c1nn(-c2ccccc2)c(=O)c(C#N)c1C	14.7µM*	20.2%	18.0%	17.6	.	-4.0
COc1ccccc1C(=O)NC(=O)CSc1nnnn1C	.	4.9%	25.2%	.	.	.
O=C(NCC1CCCO1)c1cccc(S(=O)(=O)NCc2ccccc2)c1 (centres undefined)	-0.5%	-1.9%	2.9%	12.0	-1.1%	-2.1
COc1cccc(CNc2ccc3c(c2)ncn3C(C)C)c1OC	0.0%	-18.8%	-9.8%	161.8*	.	44.3*
CC(=O)Nc1nnc(/C=C/c2cccc([N+](=O)[O-])c2)s1	?	19.7%	4.3%	5.4	-3.4%	5.4
O=C(NC(c1cccnc1)c1ccc2c(c1)OCO2)C1CCN(CCOc2ccc(Cl)cc2Cl)CC1 (centres undefined)	.	.	-13.5%	.	.	.
Cc1ccc2[nH]c(=O)c(C(c3nnnn3C3CCCC3)N3CCCc4ccccc43)cc2c1 (centres undefined)	15.6%	-21.8%	-9.3%	10.5	?	7.4
CCC(C)NC(=O)Nc1ccc(Br)cc1 (centres undefined)	?	5.3%	0.6%	79.4*	14.3%[5.75 µM]	32.4*
CCC(CO)Oc1cc(NCc2cccc(C)c2)c2ncn(C(C)C)c2c1 (centres undefined)	.	?	6.8%	.	.	.
N#Cc1cc([N+](=O)[O-])c(-n2nnc3ccccc32)c([N+](=O)[O-])c1	134.2%	-13.8%	5.1%	11.4	73.9%	-4.2
C=CCn1c(N)cc(=O)nc1SC(C)C(=O)Nc1ccc(C(=O)OCC)cc1 (centres undefined)	15.2%	25.7%	5.9%	-11.2	4.15µM*	-6.5
CCCCN(C(=O)c1ccc(S(=O)(=O)N2CCC(C)CC2)cc1)C1CCS(=O)(=O)C1 (centres undefined)	?	14.4%[8.37 µM]	8.4%	.	-11.5%	.
CCCc1c(C(=O)Nc2ccc(F)cc2F)cnn1-c1ccccc1	-6.9%	-16.2%	13.2%	12.4	-2.6%	16.9*
Cc1c(C(=O)NCCN2C(=O)S/C(=C\c3cccnc3)C2=O)cccc1[N+](=O)[O-]	?	0.7%	13.5%	-5.9	5.22µM*	-1.0
Cc1ccc(N(CC(=O)N2CCCCCC2)S(C)(=O)=O)c(C)c1	.	.	13.5%	.	.	.
O=C(COc1ccc([N+](=O)[O-])cc1Cl)NCC1CCCO1 (centres undefined)	59.2%	16.8%	-15.4%	46.5*	1.8%	15.9*
Cc1cc(=O)c2cc(Br)ccc2n1CC(=O)NCc1ccccc1	?	12.6µM*	-12.3%	-11.8	-12.1%	-1.2
O=C(CCNC(=O)OCc1ccccc1)NC1CCCCC1	3.7µM*	15.4%	4.5%	-10.4	-1.0%	-4.0
OC(c1nc2ccccc2[nH]1)C(O)c1nc2ccccc2[nH]1 (centres undefined)	?	5.2%	60.0%	.	-9.1%	21.1*
Cc1onc(-c2ccccc2Cl)c1C(=O)Nc1nnc(C(C)C)s1	10.0%	0.0%	7.3%	-8.3	3.4%	-3.8
